Several values for one entry are separate records, joined by “and”; a condition that tells them apart may be missing. Equal values may be shown once. About 2,000 (36%) of roughly 5,500 compounds were called active. About 18% were inconclusive and are not listed. Rule as the data show it: active = normalized growth mostly below about 0.91 (no sharp cut-off); inconclusive = no clear call, values can overlap the other calls; inactive = mostly above about 0.92. The list shows a part of the results.
Test: chemical genetic growth profiling, strain panel (AID 1159580);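 also: tested at 20 µM; growth read once vehicle control cultures reached saturation at 30 °C; 1 = growth at the plate median or of vehicle wells; lower values mean less growth of the strain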
Settings: S. cerevisiae deletion strains, growth OD

Measured: normalized growth

COc1ccc2c(c1)O[C@@H]1COc3cc(OC)c(OC)cc3[C@@H]1C2=O
0.547 (active) and 0.988 (inactive): locus YHR030C, strain SLT2, stronger effect = lower value
inactive: locus YAL021C, strain ccr4, stronger effect = lower value 0.977 | locus YBR021W, strain FUR4, stronger effect = lower value 0.897 | locus YBR171W, strain sec66, stronger effect = lower value 0.965 | locus YBR229C, strain ROT2, stronger effect = lower value 0.997 | locus YDL005C, strain med2, stronger effect = lower value 0.979 | locus YDL035C, strain GPR1, stronger effect = lower value 0.906 | locus YDL040C, strain nat1, stronger effect = lower value 0.967 | locus YDL185W, strain tfp1, stronger effect = lower value 0.935 | locus YDR001C, strain nth1, stronger effect = lower value 0.97 | locus YDR069C, strain doa4, stronger effect = lower value 1.02 | locus YDR137W, strain rgp1, stronger effect = lower value 0.995 | locus YDR150W, strain NUM1, stronger effect = lower value 0.977 | locus YDR159W, strain sac3, stronger effect = lower value 0.864 | locus YDR388W, stronger effect = lower value 0.975 | locus YEL037C, strain rad23, stronger effect = lower value 0.981 | locus YFR010W, strain ubp6, stronger effect = lower value 1.02 | locus YGL078C, strain dbp3, stronger effect = lower value 0.933 | locus YGL167C, strain pmr1, stronger effect = lower value 0.974 | locus YGL173C, strain kem1, stronger effect = lower value 0.954 | locus YGL240W, strain doc1, stronger effect = lower value 0.916 | locus YHR027C, strain rpn1, stronger effect = lower value 0.999 | locus YHR079C, strain IRE1, stronger effect = lower value 0.97 | locus YHR200W, strain rpn10, stronger effect = lower value 0.939 | locus YIL073C, strain SPO22, stronger effect = lower value 0.903 | locus YIL125W, strain kgd1, stronger effect = lower value 0.989 | locus YJL134W, strain LCB3, stronger effect = lower value 0.935 | locus YJL154C, strain vps35, stronger effect = lower value 0.982 | locus YJL168C, strain set2, stronger effect = lower value 0.978
0.332 (active) and 0.966 (inactive): locus YJL095W, strain BCK1, stronger effect = lower value
active: locus YAL026C, strain drs2, stronger effect = lower value 0.694 | locus YAL030W, strain snc1, stronger effect = lower value 0.663 | locus YBL061C, strain skt5, stronger effect = lower value 0.707 | locus YBR009C, strain hhf1, stronger effect = lower value 0.34 | locus YBR023C, strain chs3, stronger effect = lower value 0.819 | locus YBR231C, strain swc5, stronger effect = lower value 0.554 | locus YBR279W, strain paf1, stronger effect = lower value 0.527 | locus YCL011C, strain gbp2, stronger effect = lower value 0.674 | locus YCL016C, strain dcc1, stronger effect = lower value 0.614 | locus YCL029C, strain bik1, stronger effect = lower value 0.68 | locus YCL061C, strain MRC1, stronger effect = lower value 0.354 | locus YCL069W, strain vba3, stronger effect = lower value 0.384 | locus YCR088W, strain abp1, stronger effect = lower value 0.823 | locus YDL074C, strain BRE1, stronger effect = lower value 0.676 | locus YDL101C, strain DUN1, stronger effect = lower value 0.669 | locus YDL134C, strain PPH21, stronger effect = lower value 0.68 | locus YDL192W, strain arf1, stronger effect = lower value 0.893 | locus YDR101C, strain arx1, stronger effect = lower value 0.913 | locus YDR162C, strain NBP2, stronger effect = lower value 0.752 | locus YDR195W, strain ref2 0.842 | locus YDR297W, strain sur2, stronger effect = lower value 0.652 | locus YDR318W, strain mcm21, stronger effect = lower value 0.516 | locus YDR334W, strain swr1, stronger effect = lower value 0.427 | locus YDR335W, strain msn5, stronger effect = lower value 0.867 | locus YDR392W, strain spt3, stronger effect = lower value 0.131 | locus YDR502C, strain sam2, stronger effect = lower value 0.831 | locus YEL003W, strain gim4, stronger effect = lower value 0.531 | locus YEL061C, strain CIN8 (second series), stronger effect = lower value 0.257 | locus YEL061C, strain CIN8, stronger effect = lower value 0.315 | locus YER015W, strain faa2, stronger effect = lower value 0.693 | locus YER016W, strain bim1, stronger effect = lower value 0.818 | locus YER110C, stronger effect = lower value 0.799 | locus YER111C, strain swi4, stronger effect = lower value 0.423 | locus YER155C, strain BEM2 (second series), stronger effect = lower value 0.163 | locus YER155C, strain BEM2, stronger effect = lower value 0.426 | locus YER167W, strain BCK2, stronger effect = lower value 0.684 | locus YGL086W, strain mad1, stronger effect = lower value 0.458 | locus YGL227W, strain vid30, stronger effect = lower value 0.28 | locus YGL248W, strain PDE1, stronger effect = lower value 0.649 | locus YGL253W, strain hxk2, stronger effect = lower value 0.633 | locus YGR135W, strain pre9, stronger effect = lower value 0.786 | locus YGR252W, strain gcn5, stronger effect = lower value 0.755 | locus YHR013C, strain ard1, stronger effect = lower value 0.558 | locus YHR079C, strain IRE1 (second series), stronger effect = lower value 0.814 | locus YHR094C, strain hxt1, stronger effect = lower value 0.699 | locus YHR129C, strain ARP1, stronger effect = lower value 0.489 | locus YHR142W, strain chs7, stronger effect = lower value 0.195 | locus YIL066C, strain RNR3, stronger effect = lower value 0.675 | locus YIR030C, strain dcg1, stronger effect = lower value 0.879 | locus YJL092W, strain hpr5, stronger effect = lower value 0.822 | locus YJL095W, strain BCK1 (second series), stronger effect = lower value 0.488 | locus YJL115W, strain asf1, stronger effect = lower value 0.819 | locus YJL129C, strain trk1, stronger effect = lower value 0.441 | locus YJL164C, strain tpk1, stronger effect = lower value 0.438 | locus YJL166W, strain qcr8, stronger effect = lower value 0.208 | locus YJL187C, strain SWE1 (second series), stronger effect = lower value 0.822 | locus YJL187C, strain SWE1, stronger effect = lower value 0.589

— PubChem BioAssay AID1159580 (chemical genetic matrix, 2015)
